The text below walks through data of PubChem BioAssay (NCI).

Test systems include OVCAR-8 ovarian; OVCAR-5 ovarian; OVCAR-4 ovarian; SK-OV-3 ovarian; IGROV1 ovarian; OVCAR-3 ovarian; HS 578T breast; T-47D breast; NCI/ADR-RES ovarian.
Common to all, as to experiment: NCI-60 one-dose screen, 48 h (100 = growth as untreated, 0 = no growth, -100 = all killed)
Conditions in all cases: 10 µM

About 83,000 compounds went through this panel and 20% of them were active in at least one assay; those are over-represented in the sample as a whole.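 For each line, cells grew in 96-well plates with the test compound present at a single concentration for 48 hours.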 Values without a mark were called inactive. Calls of active or inactive are those of the source. Rule for the calls: active = growth percent below 10; inactive = the rest.

Consider `COc1ccc(CN2CCC(N3CCCC3=O)c3cc(Cl)ccc32)cc1` (stereo unspecified), for which the growth in the assay on OVCAR-8 ovarian is 104%; in the assay with OVCAR-5 ovarian, 93.3%; in the assay on OVCAR-4 ovarian it was 95.3%; in the assay with SK-OV-3 ovarian, 105%; with IGROV1 ovarian it was 104%; in the assay with OVCAR-3 ovarian, 120%. Also, the growth with HS 578T breast is 99.3%; in the assay on T-47D breast, 89.5%.
In the case of `CCCCC/C=C/C(=O)CCc1ccc(O)c(OC)c1`, the growth in the assay on OVCAR-8 ovarian was 88.6%; in the assay with OVCAR-5 ovarian it was 127%; with SK-OV-3 ovarian, 86.7%; in the assay on OVCAR-3 ovarian it was 55.8%; with HS 578T breast, 104%; with T-47D breast, 73.3%.
For the compound `COc1ccc(-c2cc(-c3cccc(NS(C)(=O)=O)c3)nc(N)c2C#N)cc1`, the growth is 37.6% in the assay with OVCAR-8 ovarian; 53.8% with OVCAR-5 ovarian; 51.3% in the assay on OVCAR-4 ovarian; 20.3% with SK-OV-3 ovarian; 73.4% in the assay on IGROV1 ovarian; -48.4% (active) with OVCAR-3 ovarian. Besides, in the assay on T-47D breast, the growth is 57.5%.
With `CCOC(=O)C(NC(=O)C(Cl)Cl)C(O)c1ccccc1` (stereo unspecified), the growth with OVCAR-8 ovarian is 102%; with OVCAR-5 ovarian it was 102%; in the assay with OVCAR-4 ovarian it was 110%; in the assay with SK-OV-3 ovarian, 116%; with IGROV1 ovarian it was 77.7%; with OVCAR-3 ovarian it was 109%. Also, the growth is 120% with HS 578T breast, 108% with NCI/ADR-RES ovarian and 107% in the assay with T-47D breast.
As for `COc1ccc(OC)c(/C=C/c2nnc(Nc3ccc(Cl)cc3)o2)c1`, the growth in the assay with OVCAR-8 ovarian was 66.7%; in the assay on OVCAR-5 ovarian it was 103%; with OVCAR-4 ovarian, -16% (active); with SK-OV-3 ovarian, 32.9%; in the assay with IGROV1 ovarian it was 80.6%; in the assay on OVCAR-3 ovarian, 32.1%. The growth was 6.91% (active) with HS 578T breast and -4.56% (active) with T-47D breast.
For the compound `COc1cc2c(cc1OCCCN1CCN(c3ncnc4ccccc34)CC1)N=CC1CCCN1C2=O` (stereo unspecified), the growth with OVCAR-8 ovarian is -54.7% (active); in the assay with OVCAR-5 ovarian, 17.7%; in the assay on OVCAR-4 ovarian it was 4.86% (active); in the assay on IGROV1 ovarian it was -28.9% (active); in the assay with OVCAR-3 ovarian it was -35.2% (active); with HS 578T breast, -57.6% (active). Moreover, the growth in the assay with NCI/ADR-RES ovarian was 15.9%; in the assay with T-47D breast, 25%.
